{"source": "PubChem BioAssay AID2778", "about": "(National Center for Advancing Translational Sciences (NCATS), 2010)", "note": "Results filed as inconclusive are left out. Where a call stands in place of a potency, no number is given. Active and inactive are the calls of the source. Calls come from the whole dose curve; as a rule, active = well fitted inhibition curve with a large enough effect; inconclusive = small, poorly fitted or top-dose-only effect, or effect the other way; inactive = flat fitted curve, though single readings scatter. Potency is the fitted concentration of half-maximal effect."}
{"target": "Menin (Homo sapiens) (UniProt O00255)", "sequence (O00255 whole entry, looked up)": "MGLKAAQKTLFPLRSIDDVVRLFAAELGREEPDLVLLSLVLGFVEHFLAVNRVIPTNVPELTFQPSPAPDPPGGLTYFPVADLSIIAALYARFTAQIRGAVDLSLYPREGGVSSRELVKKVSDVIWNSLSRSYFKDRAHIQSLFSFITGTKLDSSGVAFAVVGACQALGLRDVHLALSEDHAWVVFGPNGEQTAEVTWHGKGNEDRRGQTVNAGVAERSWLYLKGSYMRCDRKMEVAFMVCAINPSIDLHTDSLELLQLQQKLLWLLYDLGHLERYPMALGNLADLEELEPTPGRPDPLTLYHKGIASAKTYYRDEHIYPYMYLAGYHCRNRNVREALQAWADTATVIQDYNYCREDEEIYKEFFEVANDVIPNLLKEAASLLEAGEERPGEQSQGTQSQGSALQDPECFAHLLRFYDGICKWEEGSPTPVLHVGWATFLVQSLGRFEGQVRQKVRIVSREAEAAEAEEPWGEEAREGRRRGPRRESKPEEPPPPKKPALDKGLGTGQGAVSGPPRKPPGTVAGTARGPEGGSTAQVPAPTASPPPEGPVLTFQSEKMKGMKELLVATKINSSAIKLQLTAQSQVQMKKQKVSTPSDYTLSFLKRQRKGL", "assay": "Confirmation of Inhibitors Targeting the Menin-MLL Interaction in MLL Related Leukemias: Confirmation in an HTRF (commercial TR-FRET) Assay using His-tagged menin and biotin-labeled MLL peptide", "conditions": "His-menin / biotin-MLL peptide binding; series mostly up to 126 µM", "description": "qHTS Assay for Inhibitors Targeting the Menin-MLL Interaction in MLL Related Leukemias\nNIH Chemical Genomics Center [NCGC]\nNIH Molecular Libraries Probe Centers Network [MLPCN]\nAssay Submitter (PI): Jolanta Grembecka, Tomasz Cierpicki, University of Virginia\nTranslocations of the MLL (Mixed Lineage Leukemia) gene are frequently found in human leukemias affecting both children and adults. Fusion of MLL to one of more than 60 genes results in generation of oncogenic proteins upregulating Hox genes, which are vital to blood cell development. Patients harboring fusion of the MLL gene suffer from aggressive leukemias and respond poorly to available therapies. All of the oncogenic fusion proteins have a preserved N-terminal fragment of MLL that has been identified to interact with menin. It has been recently discovered that association with menin is critical to the leukemogenic activity of the MLL fusion oncoproteins. Selective targeting of the menin-MLL interaction could provide an attractive therapeutic approach to develop novel drugs for MLL-related leukemias. Small molecules blocking the menin-MLL interaction should reverse the oncogenic potential of MLL fusion proteins.\nWe have developed and optimized a fluorescence polarization-based assay for the identification of Menin-MLL inhibitors. The assay was run employing two different MLL-derived peptides. The present assay uses a 12 amino acid peptide labeled with fluorescein at its N-terminus. This peptide consists of the menin high affinity binding motif from MLL and is potently bound by menin. Another peptide with a mutated sequence, labeled with Texas Red, was used in parallel as a less stringent screen for inhibitors.\nThe present assay uses an alternate technology to confirm hits from the primary screen - homogeneous time resolved fluorescence (HTRF).\nThe Menin protein, the MLL-wild type (w.t.) derived peptide (N-terminal 12 amino acids), the MLL-derived peptide labeled with Texas Red and the MLL-w.t. peptide labeled with Fluorescein were kindly supplied by laboratory of Dr. Jolanta Grembecka, University of Virginia. All protein and peptide solutions were stored in single use aliquots at -80C. The Eu3+ Cyrptate-conjugated mouse monoclonal antibody anti-6 Histidine (Eu3+-AB) and the Streptavidin-XL665 conjugate (XL665) were purchased from Cisbio International (Bedford, MA). All antibody and XL665 conjugate solution stocks were stored in single use aliquots at -20C. The Buffer components for all assays were purchased from Sigma-Aldrich (St. Louis, MO) and Invitrogen (Carlsbad, CA).\n1. HTRF reaction buffer: 50 mM Tris-HCl pH 7.5, 50 mM NaCl, 1mM DTT.\nBefore use, 0.05% BSA is added.\n2. His6-Menin protein, MLL-w.t. labeled with biotin.\nStored in singe use aliquots at -80C.\n3. MLL-w.t. unlabeled peptide as positive control: 10 uM final in HTRF buffer.\n1. Prepare His6-Menin at 200 nM, MLL-w.t.-biotin at 80 nM in HTRF buffer.\n2. Prepare His6-Menin at 200 nM, MLL-w.t.-biotin at 80 nM and 10 uM MLL-w.t. unlabeled mixture in HTRF buffer.\n3. Dispense 10 ul per well of reagent in step 1 in columns 2, 4-24 in a black 384 well plate, dispense 10 ul per well of reagents from steps 2 in column 1. Incubate plate at ambient for 15 minutes.\n4. Transfer 1 uL per well of compound to plate and incubate at ambient for 1 hr.\n5. Dispense 10uL of the donor (6His-Cryptate, 3.5 nM final conc.) and acceptor (SA_XL, 10nM final conc.) complex in the HTRF buffer with 0.01% BSA. Incubate for 1h."}
{"smiles": "O=C1NC(=O)C(=Cc2ccc3ccccc3c2)C(=O)N1", "Potency": "inactive"}
{"smiles": "OC12C3C4CC5C6C4C1C6C(C53)N2CCc1cccc(F)c1", "note": "(stereo unspecified)", "Potency": "inactive"}
{"smiles": "CCOC(=O)Cc1csc(NC(=O)c2c(O)c3ccccc3n(CCC(C)C)c2=O)n1", "Potency": "inactive"}
{"smiles": "O=C(O)CN1C(=O)CN=C(c2ccccn2)c2cc(Cl)ccc21", "Potency": "inactive"}
{"smiles": "COc1ccc(C(O)P(=O)(Oc2ccccc2)Oc2ccccc2)cc1", "note": "(stereo unspecified)", "Potency": "inactive"}
{"smiles": "C[C@@H]1CC[C@@]2(NC1)O[C@H]1C[C@H]3[C@@H]4CC=C5C[C@@H](O)CC[C@]5(C)[C@H]4CC[C@]3(C)[C@H]1[C@@H]2C", "Potency": "inactive"}
{"smiles": "COc1cc(-c2ccc(-[n+]3nc(-c4ccccc4)nn3-c3ccc([N+](=O)[O-])cc3)c(OC)c2)ccc1-[n+]1nc(-c2ccccc2)nn1-c1ccc([N+](=O)[O-])cc1", "Potency": "56.2 µM (active)"}
{"smiles": "O=c1oc2ccccc2c(O)c1C(c1ccccn1)c1c(O)c2ccccc2oc1=O", "Potency": "inactive"}
{"smiles": "C[N+](C)(C)CC#CCN1CCCC1=O", "Potency": "inactive"}
{"smiles": "CCCCn1c(=O)c(C(=O)Nc2ccsc2C(=O)OC)c(O)c2ccccc21", "Potency": "inactive"}
{"smiles": "Cc1cc(C(=O)NP(=O)(N2CCOCC2)N2CCOCC2)c(C)n1C1CC1", "Potency": "inactive"}
{"smiles": "O=C(Nc1ccc2ccccc2c1)c1nn(C23CC4CC(CC(C4)C2)C3)cc1Br", "Potency": "inactive"}
{"smiles": "COc1cc(/C=N/n2cnnc2)ccc1OC(=O)N(C)C", "Potency": "inactive"}
{"smiles": "CCOP(=O)(OCC)C(NC(=O)c1ccccc1C)C(Cl)(Cl)Cl", "note": "(stereo unspecified)", "Potency": "inactive"}
{"smiles": "c1cc2cc(c1)C[n+]1ccc(c3ccccc31)NCc1ccc(cc1)CNc1cc[n+](c3ccccc13)C2", "Potency": "282 µM (active)"}
{"smiles": "CC[C@]12C=CCN3CC[C@@]4(c5ccc(OC)cc5N(C)[C@H]4[C@@](O)(C(=O)OC)[C@@H]1OC(C)=O)C32", "note": "(stereo partly specified)", "Potency": "inactive"}
